GALR2 agonist: GALR2 receptor agonists, primary screen, cell-based; Galanin receptor type 2 (Homo sapiens), O43603; GALR2-expressing cells, agonist activation read-out; activation, % (concentration not given with the values); 140,000 compounds, 0.48% hits; in the data active = activation above about 5%, passing the limit was not always enough;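 note: 0% = vehicle buffer wells and 100% = reference agonist at full effect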
F-actin modifier: modifiers of F-actin cytoskeleton organization, primary screen, imaging, HUVEC, phalloidin staining, high-content imaging | 91,000 compounds, 0.18% hits | HUVEC TNFa F-actin phalloidin imaging | inhibition, % at 2 µM | AID 836, 2007;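 active = inhibition above the batch mean plus 3 SD and confirmed as a hit by visual image inspection, cut at about 30% in these data, passing the limit was not always enough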
S1P2 agonist: S1P2 receptor agonists, primary screen, cell-based | 97,000 compounds, 0.46% hits | S1P2-expressing cell line, agonist reporter read-out | activation, % at 4.5 µM; in the data active = activation above about 16%;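 note: 0% = vehicle low control and 100% = maximal reference agonist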
Target sequence (O95136 whole entry, looked up): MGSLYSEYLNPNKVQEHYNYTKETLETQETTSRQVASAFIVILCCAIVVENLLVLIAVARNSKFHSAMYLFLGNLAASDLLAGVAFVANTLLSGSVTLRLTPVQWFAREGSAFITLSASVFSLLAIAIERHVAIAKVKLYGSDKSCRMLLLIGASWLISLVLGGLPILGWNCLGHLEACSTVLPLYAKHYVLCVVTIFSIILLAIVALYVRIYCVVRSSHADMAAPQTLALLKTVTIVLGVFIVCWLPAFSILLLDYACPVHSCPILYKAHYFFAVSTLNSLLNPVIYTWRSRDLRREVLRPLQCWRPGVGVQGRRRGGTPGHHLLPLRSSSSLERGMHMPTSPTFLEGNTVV
S1P2 antag: human S1P2 receptor antagonists, primary screen, cell-based; Sphingosine 1-phosphate receptor 2 (Homo sapiens), O95136; inhibition, % at 5 µM; cell-based S1P2 antagonist assay, inhibition at 5 uM; 97,000 compounds, 0.21% hits; in the data active = inhibition above about 45%;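 note: CRE beta-lactamase reporter cells expressing human S1P2 stimulated with S1P; 0% = agonist at EC80 alone and 100% = agonist plus reference antagonist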
GALR2 blocker: GALR2 antagonists in receptor-expressing cells, primary screen. Galanin receptor type 2 (Homo sapiens), O43603. antagonist mode. inhibition, % at 4 µM. 140,000 compounds, 0.39% hits;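 note: cells stimulated with galanin 1-16 at roughly its EC80; 0% = agonist challenge control and 100% = basal control without agonist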
GALR2 agon conf: GALR2 agonists, retest of hits, confirmation, cell-based | shares compounds with GALR2 agonist | GALR2-expressing cells, agonist activation | activation, % at 5.6 µM | 460 compounds, 10% hits; in the data active = activation above about 8.4%;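 note: 0% = buffer-only vehicle wells and 100% = full reference agonist response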
BLA act counter: activators of NFAT-driven beta-lactamase reporter, confirmation, counter-screen for GALR2 agonist project, CHO NFAT-bla cells, FRET readout. shares compounds with GALR2 agonist. beta-lactamase FRET activation. activation, % at 5.6 µM. 460 compounds, 10% hits. AID 865, 2007;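 active = activation above the screen-wide mean activation plus 3 SD, cut at about 8% in these data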;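 note: 0% = DMSO with PBS wells and 100% = thapsigargin positive control wells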
GALR2 blk conf: GALR2 antagonists, retest of hits, confirmation, cell-based; shares compounds with GALR2 blocker; AID 866, 2007; inhibition, % at 4 µM; GALR2-expressing cells, antagonist mode, inhibition; 480 compounds, 60% hits;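 note: cells stimulated with galanin at about its EC80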
BLA inhib ctr: inhibitors of NFAT-driven beta-lactamase reporter, confirmation, counter-screen for GALR2 antagonist project, CHO NFAT-bla cells, FRET readout; thapsigargin-stimulated; inhibition, % at 4.2 µM; shares compounds with GALR2 blocker; 480 compounds, 36% hits;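 active = inhibition above the mean inhibition across tested compounds plus 3 SD, cut at about 27% in these data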;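 note: 0% = 500 nM thapsigargin stimulated wells and 100% = unstimulated BSA only wells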
* marks the source's active call; other numbers are inactive results. In the library only some 1.3% were active in any assay of this set; here they are far more common. Cut-off read from the data, not from the text of the source, unless noted: active = inhibition above about 27%; inactive = the rest.

What do the screens show for `O=[N+]([O-])c1ccc(C2[C@H]3C(c4ccccc4)=NC4(CCCCC4)N23)cc1` (stereo not given in full)?
GALR2 agonist: -1; GALR2 blocker: 5

What do the screens show for `COc1ccc(C[C@@H]2c3cc(O)c(OC)cc3CCN2C)cc1O`?
GALR2 agonist: -1; GALR2 blocker: 2

Results for CN[C@H]1C[C@H]2O[C@@](C)([C@H]1OC)n1c3ccccc3c3c4c(c5c6ccccc6n2c5c31)C(=O)NC4 ?
GALR2 agonist: -4; GALR2 blocker: 104*; GALR2 blk conf: 105*; BLA inhib ctr: 108*

What do the screens show for `CCCCCCN=Cc1c(O)n(C)c(=O)n(C)c1=O`?
GALR2 agonist: 0; F-actin modifier: -11; S1P2 agonist: -2; S1P2 antag: 5; GALR2 blocker: 10

How did COC(=O)C[C@]1(C(=O)OC)CN(C#N)N(c2ccc(Cl)cc2)C12c1ccccc1-c1ccccc12 do in these assays?
GALR2 agonist: -3; F-actin modifier: 23; S1P2 agonist: -7; S1P2 antag: 36; GALR2 blocker: 40*; GALR2 blk conf: 44*; BLA inhib ctr: 32*

Results for Cc1c2ccncc2c(C)c2c1[nH]c1ccccc12 ?
GALR2 agonist: 12*; GALR2 blocker: 1; GALR2 agon conf: 13*; BLA act counter: 4

Results for c1ccc(-c2[nH]c(-c3ccccc3)[n+](CC3CO3)c2-c2ccccc2)cc1 (stereo not given) ?
GALR2 agonist: 0; GALR2 blocker: 14

Results for CCC(C)NC(=O)c1c(N)n(CC2CCCO2)c2nc3ccccc3nc12 (stereo not given) ?
GALR2 agonist: 3; GALR2 blocker: 4

Results for Cn1cccc1/C=C1/C(=O)NC(=O)N(Cc2ccccc2)C1=O ?
GALR2 agonist: 0; GALR2 blocker: 29*; GALR2 blk conf: 36*; BLA inhib ctr: 66*

How did COP(=O)(OC)C1(O)C(=O)Nc2ccc(Br)cc21 (stereo not given) do in these assays?
GALR2 agonist: -4; GALR2 blocker: 17

How did CC(C)CCNC(=O)c1c(N)n(CC2CCCO2)c2nc3ccccc3nc12 (stereo not given) do in these assays?
GALR2 agonist: 32*; F-actin modifier: -24; S1P2 agonist: 40*; S1P2 antag: -62; GALR2 blocker: -11

What do the screens show for `O=c1cc(C(F)(F)F)c2cc3c4c(c2o1)CCCN4CCC3`?
GALR2 agonist: 9; F-actin modifier: 2; S1P2 agonist: -4; S1P2 antag: 36; GALR2 blocker: 36*; GALR2 agon conf: 2; BLA act counter: -1; GALR2 blk conf: 32*; BLA inhib ctr: 44*

Results for C=CCN1C(=O)NC(=O)/C(=C/c2cccn2C)C1=O ?
GALR2 agonist: -1; F-actin modifier: -19; S1P2 agonist: -3; S1P2 antag: -1; GALR2 blocker: 10

How did CC12CN3CN(C1)CC(C)(C3)C2=NO do in these assays?
GALR2 agonist: -1; GALR2 blocker: 19

What do the screens show for `O=C(COc1ccccc1)N1CCN(CC(O)COc2ccccc2)CC1` (stereo not given)?
GALR2 agonist: 0; F-actin modifier: 35*; S1P2 agonist: -5; S1P2 antag: 23; GALR2 blocker: -1

Results for CCC(C)NC(=O)c1c(N)n(CCCOC)c2nc3ccccc3nc12 (stereo not given) ?
GALR2 agonist: 16*; F-actin modifier: 7; S1P2 agonist: 25*; S1P2 antag: -69; GALR2 blocker: -9

How did CCC(C)NC(=O)c1c(N)n(Cc2ccc3c(c2)OCO3)c2nc3ccccc3nc12 (stereo not given) do in these assays?
GALR2 agonist: 84*; F-actin modifier: 4; S1P2 agonist: 140*; S1P2 antag: -169; GALR2 blocker: -12

How did Cn1c(O)c(/C=C/C=Nc2ccccc2)c(=O)n(C)c1=S do in these assays?
GALR2 agonist: 3; GALR2 blocker: -1

What do the screens show for `COc1ccc(CCNC(=O)c2c(N)n(CCN3CCOCC3)c3nc4ccccc4nc23)cc1`?
GALR2 agonist: 7; F-actin modifier: 4; S1P2 agonist: 27*; S1P2 antag: -24; GALR2 blocker: -6

Results for CC(=O)NC1CC2CCCC(C1)N2 (stereo not given) ?
GALR2 agonist: -1; F-actin modifier: 67*; S1P2 agonist: -4; S1P2 antag: 11; GALR2 blocker: 4

What do the screens show for `CCN(CC)CC(O)c1ccc(C2CCCC2)cc1` (stereo not given)?
GALR2 agonist: -2; GALR2 blocker: 1

How did CC(NC1CCCCC1)C(O)C12CC3CC(CC(C3)C1)C2 (stereo not given) do in these assays?
GALR2 agonist: 19*; S1P2 agonist: -4; S1P2 antag: -11; GALR2 blocker: 6; GALR2 agon conf: 0; BLA act counter: -2

Results for CC1CC(NC(=O)C2C3CCC(O3)C2C(=O)O)CC(C)(C)C1 (stereo not given) ?
GALR2 agonist: -1; GALR2 blocker: 1

What do the screens show for `Cc1ccc(CN2C(=O)NC(=O)C3(Cc4c(nc5ccccn5c4=O)N4CCCCCC43)C2=O)cc1` (stereo not given)?
GALR2 agonist: 1; F-actin modifier: 51; S1P2 agonist: -9; S1P2 antag: 1; GALR2 blocker: -1

How did Cc1nc2ccc(Cl)cc2c(-c2ccccc2)c1C(=O)O do in these assays?
GALR2 agonist: -2; GALR2 blocker: -3

Results for O=C(COc1ccccc1)N1CCN(C/C=C/c2ccccc2)CC1 ?
GALR2 agonist: -1; F-actin modifier: 0; S1P2 agonist: -5; S1P2 antag: 12; GALR2 blocker: -11

What do the screens show for `COCCNP(=O)(c1ccccc1)c1nc2ccccc2s1` (stereo not given)?
GALR2 agonist: 12*; F-actin modifier: 2; S1P2 agonist: 1; S1P2 antag: 23; GALR2 blocker: -7; GALR2 agon conf: -1; BLA act counter: 0

How did COc1cc2c3cc1Oc1cc(ccc1O)C[C@@H]1c4c(cc(OC)c(O)c4Oc4ccc(cc4)C[C@H]3N(C)CC2)CCN1C do in these assays?
GALR2 agonist: 9.6*; GALR2 blocker: -1; GALR2 agon conf: 12*; BLA act counter: 1

How did C=CCn1c(O)c(C(CC)=NCCc2ccccc2)c(=O)[nH]c1=O do in these assays?
GALR2 agonist: 12*; F-actin modifier: 0; S1P2 agonist: -3; S1P2 antag: -6; GALR2 blocker: -13; GALR2 agon conf: 0; BLA act counter: 1
